We go through 38 compounds from PubChem BioAssay (NCATS).

Several values for one entry are separate records, joined by “and”; a condition that tells them apart may be missing. Equal entries are not always repeated. Results filed as inconclusive are left out. Where a call stands in place of a potency, no number is given. Activity calls are given as the source filed them. Calls come from the whole dose curve.

A short description of the experiment: Primary qHTS to identify inhibitors of SARS-CoV-2 cell entry (AID 1645846). Note: nearly all actives have a fitted effect of over 45% in size. Particulars: SARS-CoV-2 pseudovirus cell entry assay, luminescence; activity change, negative = inhibition: at 57.1 µM (top of the series) unless noted; series mostly up to 57.1 µM. A digest of the protocol: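 Inhibition of spike-mediated entry was scored in human ACE2-transfected Expi293F cells. Particles were MLV-pseudotyped with Wuhan-Hu-1 S carrying a 19-aa C-terminal deletion; signal was luciferase after two days, scaled between spike PP and fusion-protein-free PP.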
On the technique in general: qHTS replaces the single test concentration by a dilution series.
As to `CN(C)C(=O)Oc1ccc[n+](C)c1`, the compound was classed as inactive. Consider `Cc1ccsc1/C=C/C1=NCCCN1C`, for which the activity change, negative = inhibition was -11.3%. `O=C(O)CCCC[C@@H]1SC[C@@H]2NC(=O)N[C@@H]21`: the result was inactive.

Take `Cc1c[nH]c2ccccc12`: the activity change, negative = inhibition was -24.2%. `Cc1ccc(C(=O)c2ccc(CC(=O)O)n2C)cc1`: the call was inactive. As for `NC(=O)NC(=O)Cc1ccccc1`, the compound was called inactive. Turning to `CCOC(=O)c1ccc(OCCN2C[C@H](O)[C@@H](O)[C@H](O)[C@H]2CO)cc1`, the activity change, negative = inhibition was found to be 0.637%. Turning to `O=C(N[C@H](CO)[C@H](O)c1ccc([N+](=O)[O-])cc1)C(Cl)Cl`, the activity change, negative = inhibition is 2.2%.

Consider `CN(CC1(C)CCCO1)S(=O)(=O)c1ccc(Cl)c(S(N)(=O)=O)c1` (stereo not drawn), for which the activity change, negative = inhibition was -32.6%. Turning to `Cc1ccccc1OCC(O)CO` (stereo not drawn), the outcome was inactive. Turning to `CN1C(CSCC(F)(F)F)Nc2cc(Cl)c(S(N)(=O)=O)cc2S1(=O)=O` (stereo not drawn), the activity change, negative = inhibition is -21.3%. Same read-out and setting: as for `CC(CCc1ccccc1)NCC(O)c1ccc(O)c(C(N)=O)c1` (stereo not drawn), the figure is -28.2%.

With `Cc1c(NC(=O)c2cccnc2)c(=O)n(-c2ccccc2)n1C`, the call was inactive. As for `COc1cc(OC)c(C(=O)CCCN2CCCC2)c(OC)c1`, the activity change, negative = inhibition is -26.6%. For the compound `c1ccc(-c2nc[nH]c2-c2ccccc2)cc1`, the result was inactive. As for `Cc1cccc(C)c1NC(=O)CC12CCCN1CCC2`, the activity change, negative = inhibition is -23.5%. With `CCCN1CCCC[C@H]1C(=O)Nc1c(C)cccc1C`, the activity change, negative = inhibition is -27.2%. Same read-out and setting: as for `CCOc1cc(CC(=O)N[C@@H](CC(C)C)c2ccccc2N2CCCCC2)ccc1C(=O)O`, the figure is -13.4%.

For `CC12CCC(CC1)C(C)(C)O2`, the outcome was inactive. Same read-out and setting: as for `Nc1ncnc2nc[nH]c12`, the entry is “inactive”.

As for `Cc1oc(=O)oc1CN1CCN(c2cc3c(cc2F)c(=O)c(C(=O)O)c2n3C(C)S2)CC1` (stereo not drawn), the Potency result was “inactive”.

As for `CCOc1ccc(NC(=O)CC(C)O)cc1` (stereo not drawn), the activity change, negative = inhibition is -25.9%.

In the case of `CC(=O)SCC(CC(=O)c1ccc(C)cc1)C(=O)O` (stereo not drawn), the compound was called inactive. As to `CCOC(=O)[C@H](CCc1ccccc1)N[C@@H](C)C(=O)N1CCC[C@H]1C(=O)O`, the activity change, negative = inhibition was -3.71% and -6.05%. As for `C=CCc1ccc(O)c(OC)c1`, the compound was classed as inactive. The same measure, in the same setting: with `CCC(C(=O)NC(=O)NC(C)=O)c1ccccc1` (stereo not drawn) the entry was “inactive”. Turning to `CN1C[C@H](C(=O)N[C@]2(C)O[C@@]3(O)[C@@H]4CCCN4C(=O)[C@H](Cc4ccccc4)N3C2=O)C=C2c3cccc4[nH]cc(c34)C[C@H]21`, the activity change, negative = inhibition was -28.9%. For `CC(=O)OCC1=C(C(=O)O)N2C(=O)[C@@H](NC(=O)Cc3cccs3)[C@H]2SC1`, the activity change, negative = inhibition amounted to 1.38%. For `O=C(c1ccccc1)C(O)c1ccccc1` (stereo not drawn), the outcome was inactive. As to `COc1cccc(OC)c1C(=O)N[C@@H]1C(=O)N2[C@@H]1SC(C)(C)[C@@H]2C(=O)O`, the activity change, negative = inhibition is -19.9%. On to `O=S(=O)(O)c1ccc2nc(-c3ccccc3)[nH]c2c1`, for which the call was inactive. For `CC(C)(C)NC[C@H](O)COc1cccc2c1CCCC2=O`, the activity change, negative = inhibition is -5.98%. For `COc1ccc(C2CNC(=O)C2)cc1OC1CCCC1` (stereo not drawn), the activity change, negative = inhibition was 4.15% and -11.8%. Still for that read-out and setting: as for `CC(C)(Oc1ccc(Cl)cc1)C(=O)OCCCOC(=O)C(C)(C)Oc1ccc(Cl)cc1`, the figure is -28.5%. Take `O=C(Oc1ccccc1)c1ccccc1O`: the compound was classed as inactive. The same measure, in the same setting: as for `CC(=O)Nc1ccc(S(=O)(=O)Nc2cc(C)on2)cc1`, the entry is “inactive”.

Consider `CCCCC(=O)OCC(=O)[C@H]1[C@H](C)C[C@H]2[C@@H]3C[C@H](F)C4=CC(=O)C=C[C@]4(C)[C@@]3(F)[C@@H](O)C[C@@]21C`, for which the compound was classed as inactive. The same measure, in the same setting: with `COc1cc2c3cc1Oc1cc(ccc1O)C[C@@H]1c4c(cc(OC)c(O)c4Oc4ccc(cc4)C[C@@H]3N(C)CC2)CC[N+]1(C)C` the entry was “inactive”.
